# Measured values published in ChEMBL document CHEMBL4513216, “Probing the Open Global Health Chemical Diversity Library for Multistage-Active Starting Points for Next-Generation Antimalarials” (ACS Infect Dis, 2020).
# Hit rate of the full screen: of about 68,000 compounds, about 2,700 (4%) showed an effect of 50% or more. What follows is part of a selection rich in strong results, with near analogues and random picks from the rest.
# Test system: Plasmodium berghei
# Test: Screen against P. berghei liver stage (PbLuc), transformed with Luciferase, at 2uM
# Format: functional, HepG2
# Details: tested at 2 uM
row,Structure (SMILES),INHIBITION
1,O=C(NCCCNc1ccccn1)NCC1CCS(=O)(=O)C1 (centres undefined),41.93%
2,Cc1ccc(-c2cc(N)c(=O)n(C(C)C(=O)NCC3CCCCC3)n2)s1 (centres undefined),-1.07%
3,Cn1c(CCNC(=O)Nc2cn[nH]c2)nc2ccc(F)cc21,55.36%
4,N#Cc1cc(F)ccc1NCc1ccc(Cn2cncn2)cc1,53.99%
5,CCN1CC(COC(=O)c2ccc(Br)cc2F)CC1=O (centres undefined),17.86%
6,Cc1ccccc1OC1CCN(CC(=O)Nc2ccn(C)n2)CC1,9.02%
7,CC(Cn1cncn1)NC1CCN(Cc2cccc(O)c2)CC1 (centres undefined),-6.77%
8,CC(C)c1noc(C(C)N2CCN(Cc3cccs3)CC2)n1 (centres undefined),41.76%
9,CN1CC2(CCN(Cc3ncc[nH]3)CC2)CC1=O,73.62%
10,Cc1c(F)cccc1S(=O)(=O)NCC(C)(C)CC(C)O (centres undefined),15.2%
11,CS(=O)(=O)N1CCCC12CCCN(S(=O)(=O)c1cccc(F)c1)C2 (centres undefined),32.41%
12,C=C/C=c1\c(=C/C)oc2c(NCc3ccccc3)nc(CC)nc12,17.42%
13,Cc1cc(C(F)(F)F)nn1CCNC(=O)C(C)n1ccnc1C(C)C (centres undefined),-4.93%
14,CCc1cc(NCCN2CCNC2=O)n2nc(C)c(C)c2n1,-35.07%
15,O=C(c1n[nH]c(=O)c2ccccc12)N1CCC(O)(CN2CCOCC2)C1 (centres undefined),-28.4%
16,CCCn1nnnc1CN(c1ccc(C)cc1)C(C)C,7.67%
17,Cc1ccc(-c2noc(C3CCN3C(=O)c3cc[nH]n3)n2)s1 (centres undefined),-24.35%
18,CN1CCNC(=O)C12CCN(Cc1ccco1)CC2,27.42%
19,CCOCCNC(=O)c1ccc(OC)cc1I,30.48%
20,Cc1ccc2[nH]c(CN(C)c3cc(CN)nc(C)n3)nc2c1,60.18%
21,Cc1cc(CN2C[C@@H]3COC[C@]3(COCc3csc(C)n3)C2)no1,1.74%
22,CC(c1ccc(-c2cnc(N)nc2)cc1)N1CCOCC1 (centres undefined),41.78%
23,Cc1noc(C)c1CCC(=O)N1CCCC(n2ccnc2C)C1 (centres undefined),11.18%
24,O=S(=O)(c1ccc(Cl)s1)N1CCCn2ncnc21,-49.84%
25,O=C(NC1CC1)c1ccc2ccc(N3CCN(CC4CC4)CC3)n2c1,-36.7%
26,CC(C)(C)OC(=O)NCC1CCCCN1Cc1ccccn1 (centres undefined),-43.28%

row,Structure (SMILES),INHIBITION
1,CCOC(=O)c1nc(COc2c(C)occc2=O)no1,54.13%
2,OC1CCCN(CCNc2ncc(Cl)cc2F)C1 (centres undefined),-23.46%
3,Cc1ncsc1COC(=O)c1cccc2c1OCCO2,38.1%
4,Cc1cnn(CC(C)NCC(=O)Nc2ccc(Cl)cn2)c1 (centres undefined),42.11%
5,CNS(=O)(=O)c1cccc(CNC(=O)c2cnn(C)c2C)c1,-2.2%
6,COc1cc2c(cc1CN1CCc3sccc3C1C)OCO2 (centres undefined),59.65%
7,Cc1cccc2[nH]c(-c3cn(C4CCNCC4)nn3)nc12,57.92%
8,CS(=O)(=O)c1ccc(CC(=O)N2CCN3CCNC(=O)C3C2)cc1 (centres undefined),83.83%
9,CN(Cc1ccno1)C(=O)c1cccc(CC2CCNCC2)c1,38.67%
10,CCCNC(=O)C1CCN(Cc2csc(CC)n2)CC1,36.64%
11,O=C(NCCCN1CCCCC1)c1ccc(-n2ccc3ccccc32)s1,13.64%
12,COCCNC(=O)C1CCCN(c2ccc3nncn3n2)C1 (centres undefined),-56.23%
13,Cc1ccc2c(c1)OC(C)CN2C(=O)c1c[nH]c(C)cc1=O (centres undefined),-33.29%
14,O=C(N1CCCC1)N1CCC[C@]2(C[C@@H](OCc3ccncc3)CO2)C1,-12.23%
15,Cc1nn(CCC#N)c(C)c1CCC(=O)N(C)Cc1ccsc1,35.84%
16,COc1ncccc1C(=O)NCCn1cnc(C)cc1=O,-7.16%
17,COc1cccc(-c2n[nH]cc2C(=O)NC(C)c2nc(C(C)C)no2)c1 (centres undefined),33.9%
18,CC(C)OCCNC(=O)C1CCC(=O)N(C2CCCC2)C1 (centres undefined),28.95%
19,Cc1noc(C)c1CN1CCc2ncnc(-c3ccoc3)c2CC1,-15.88%
20,CN(CC(O)CO)C(=O)c1coc(COc2cccc(F)c2)n1 (centres undefined),-5.13%
21,Cc1ccccc1OC1CCN(CC(=O)Nc2cn(C)nc2C)CC1,54.75%
22,CCc1csc(CNC2CCN(Cc3ccccc3)C2)n1 (centres undefined),50.59%
23,CCn1nc(C)c2c1cnn2CCNS(=O)(=O)Cc1ccccc1,16.97%
24,COc1c(C)cnc(CN(C)C2CCCCC2)c1C,11.8%
25,Cc1cnc(N)c(C(=O)C2CCN(C(=O)C3CCC3)CC2)c1,61.16%
26,CN(Cc1ccoc1)C(=O)C1CC(=O)N(Cc2ccncc2)C1 (centres undefined),10.91%

row,Structure (SMILES),INHIBITION
1,c1nc(N2CCCC(Cn3cncn3)C2)c2sccc2n1 (centres undefined),68.24%
2,Nc1ncccc1C(=O)NCc1cccc(Br)c1,-3.16%
3,CCN(Cc1nccn1C)C(=O)c1ccc(NCc2ccccc2)nc1,8.89%
4,COc1ncccc1CNC(=O)c1cc(F)cc(Br)c1,58.69%
5,Cn1c(=O)[nH]c(=O)c2c1nc1n2CC(c2ccc(Cl)cc2)O1 (centres undefined),13.01%
6,Cn1ccnc1CN1CCCC(CCCc2ccccn2)(C(N)=O)C1 (centres undefined),-11.32%
7,Cc1nccn1CCCn1cncc1-c1ccc2c(c1)CCC(C)N2C (centres undefined),12.29%
8,CC(NC(=O)N(C)Cc1cnn(C)c1)c1nncn1C (centres undefined),18.63%
9,Cc1cnn(CC2CCCN2C(=O)c2ccccc2-n2cnnn2)c1 (centres undefined),21.39%
10,Cc1cc(NC(=O)CN(C)CC2CCCN2c2cccnn2)n(C)n1 (centres undefined),51.03%
11,CN1CCC2(CCN(c3ncc(F)cn3)CC2)C1=O,34.19%
12,Fc1ccccc1Sc1ccccc1CNC1=NCCN1,-39.75%
13,CCCNC(=O)Nc1ccn(CCCOC)n1,-27.36%
14,O=C(N1CCCC1)N1C[C@H]2CCC[C@@]2(COCc2ccccn2)C1,5.44%
15,CC(c1ccc(C(=O)NCCc2nc(N)cc(O)n2)o1)N1CCCCC1 (centres undefined),-24.78%
16,Cc1cc(C(=O)N2CCOC[C@H](Oc3cccnc3)C2)c(C(F)(F)F)o1,19.42%
17,COCc1cc(CC2(NCc3ccccc3Cl)COC2)no1,27.54%
18,Nc1no[n+]([O-])c1C(=O)NCc1cccnc1,-3.26%
19,CCCc1noc(CCC(=O)N2CCN(C)CC2c2ccccc2)n1 (centres undefined),35.56%
20,CC(C)c1nc2n(n1)CC(NCc1nnc(C3CC3)o1)CC2 (centres undefined),-30.61%
21,COc1ccc(F)c(CN2CCCC(O)(CNCc3ccoc3)C2=O)c1 (centres undefined),-11.8%
22,CCOCCC(=O)Nc1ccnn1-c1ccc(Cl)cc1,-24.07%
23,CNC(=O)COc1ccccc1CNCc1c(C)noc1C,57.75%
24,CCC(=O)N1CCN(C(=O)CCn2cc(Cl)cn2)[C@H]2CS(=O)(=O)C[C@H]21,32.71%
25,Cc1nc(-c2ccncc2)ncc1C(C)NC(=O)CN1CCCCC1 (centres undefined),50.41%
26,NCC1[C@H]2CN(Cc3cccc(Cl)c3)C[C@@H]12 (some centres undefined),45.77%

row,Structure (SMILES),INHIBITION
1,CC(C)c1ccc(CN2CCN(C(=O)c3cc(C4CC4)[nH]n3)CC2)cc1,38.87%
2,Cc1cnc(C(=O)N2CCC3(CC2)CC(c2ccccc2)C(=O)N3)cn1 (centres undefined),-6.21%
3,CCn1c(CN2CCC(O)(C(=O)OC)CC2)nc2c(F)cccc21,54.32%
4,CCn1nc(C)cc1C(=O)N1C[C@@H](CN(C)C)[C@@H](CO)C1,31.31%
5,Cc1cc(C)c(C)c(OCCCNC(=O)NC(C)c2nncn2C)c1 (centres undefined),38.97%
6,Cc1ccc(C(=O)NCCNC(=O)c2cncnc2C(C)C)cc1F,57.34%
7,CCS(=O)(=O)N1CCC(Nc2ccc(C#N)cc2F)CC1,1.36%
8,O=C(O)CC(CC(=O)NCCc1cccs1)c1cccs1 (centres undefined),17.25%
9,Cc1cccc(CN2CCN(c3nc(CO)cs3)CC2)c1,86.36%
10,Cc1ccc(S(=O)(=O)N2CCC(Oc3cccnn3)CC2)c(C)c1,71.06%
11,O=C(N[C@@H]1CN(CC2CC2)[C@@H]2CCCO[C@@H]21)c1cscn1,17.24%
12,CCOCC1CN(C(=O)Cc2ccsc2)Cc2ccnn2C1 (centres undefined),21.77%
13,CNC(=O)c1cccc(CNC(C)c2cc(Cl)ccc2OC)c1 (centres undefined),19.81%
14,c1cc(-c2noc([C@@H]3CCCN3C3CCC3)n2)cc(N2CCCC2)n1,23.81%
15,CC(C)OCCOCc1cccc(NC(=O)NCCn2ccnc2)c1,3.85%
16,Cc1nc2c(c(N3CCC4(CCCNC4=O)C3)n1)CCC2 (centres undefined),27.85%
17,O=C(C1CCCCN1Cc1nc(-c2ccco2)no1)N1CCCC1 (centres undefined),-113.33%
18,O=C(Cn1nc(Br)nc1Br)N1CCCC1,-14.58%
19,CCc1cnc(C)nc1NC(C)C(=O)Nc1cc(F)ccc1C (centres undefined),20.32%
20,Cc1nn(C)c(N2CCOCC2)c1CNCC1CCS(=O)(=O)C1 (centres undefined),5.17%
21,OC(c1ccccn1)C1CCN(Cc2cc3n(n2)CCNC3)CC1 (centres undefined),60%
22,CS(=O)(=O)CCCNC1(c2ccc(Br)cc2)CCC1,55.36%
23,CCc1nnc(Nc2cc(C)nc(C3CCN(c4ncccn4)C3)n2)s1 (centres undefined),-10.89%
24,CC(C)[C@@H]1CN(CC(=O)NCc2ccco2)C[C@H]1NS(=O)(=O)N(C)C,-30.53%
25,CCCS(=O)(=O)N1CCOC2(CCCN(c3ccc(C)nn3)C2)C1 (centres undefined),-15.73%
26,CCNC(=O)CCC(=O)NC1(c2cccc(C(F)(F)F)c2)CCC1,18.85%
